The test system of experiment [1] is Wnt5a (protein binding on small-molecule microarray). In words: Wnt5a binders on small-molecule microarray, primary screen, biophysical, 635/667 nm fluorescence (AID 1142).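 Also: fluorescence read at 667 nm with signal to noise per printed feature.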 The note with it: 635 nm fluorescence, higher = more signal.
Experiment [2] can be described thus: cell viability in Huh7 cells, primary screen, cytotoxicity control for HCV replication inhibitor project, CellTiter-Glo luminescence, basal, 48 h (AID 1143).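 Also: Huh7 hepatoma cells carrying a hepatitis C replication reporter with no stimulus; test concentration not given here.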 The note with it: Huh7 HCV replicon, higher = more signal, called active from +8 up or from −8 down.
The nature of experiment [3]: P. aeruginosa biofilm formation inhibitors, primary screen, PAO1 strain, BacTiter-Glo luminescence, LB-PBS (AID 1144). The conditions noted are these: 12 h, higher = more signal.
Experiment [4] can be described thus: CREB reporter modulators without forskolin, primary screen, cell-based, PC12, CRE-LacZ reporter, unstimulated (AID 1145). The conditions noted are these: no forskolin, luminescence, 4.5 h, higher = more signal, called active from +8 up or from −8 down.
Experiment [5] in a line: CREB reporter modulators under forskolin, primary screen, cell-based, PC12, CRE-LacZ reporter, forskolin-stimulated (AID 1146).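 Also: PC12 cells with 6xCRE LacZ reporter stimulated by forskolin 10 µM; beta-galactosidase reporter signal reflecting CREB driven transcription.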 The note with it: luminescence, 4.5 h, higher = more signal, called active from +8 up or from −8 down.
In experiment [6] the target is Streptavidin (Streptomyces avidinii) (UniProt P22629). Put plainly: streptavidin binders on small-molecule microarray, primary screen, artefact control for SMM compound annotation, biophysical, 635/667 nm fluorescence (AID 1147).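 Also: signal reflects streptavidin binding to arrayed compounds as a control protein.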 The note with it: streptavidin binding, higher = more signal.
Experiment [7] in a line: small-molecule binders of probe aInhba, primary screen, biochemical, small-molecule microarray, 635/667 nm fluorescence (AID 1148).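 Also: score merges 667nm spot fluorescence with signal-to-noise for antibody binding to printed compounds.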 The conditions noted are these: higher = more signal.
Experiment [8] concerns the target Torsin-1A (Homo sapiens) (UniProt O14656). In words: torsin A binders from cell lysate, primary screen, small-molecule microarray, wild-type, 635/667 nm (AID 1149). The note with it: COS7 hTOR1A-WT lysate, 635 nm fluorescence, higher = more signal.
Experiment [9] has the same target. In words: small-molecule binders of mutant TOR1A in lysate, primary screen, cell lysate, small-molecule microarray, COS7 lysate, 635/667 nm fluorescence (AID 1150).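 Also: score pools 667 nm emission and signal to noise measuring lysate protein binding.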 The note with it: COS7 hTOR1A mutant lysate, 635 nm fluorescence, higher = more signal.
Experiment [10] has as its system Sonic hedgehog protein (Shh). Put plainly: small-molecule binders of Shh protein, primary screen, biochemical, small-molecule microarray, 635/667 nm fluorescence (AID 1151).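 Also: Shh protein binding to compounds spotted on small-molecule microarray slides; score combines spot fluorescence intensity with signal-to-noise across triplicate slides.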 The note with it: small-molecule microarray binding, 635 nm fluorescence; higher = more signal.
Experiment [11] in a line: E. coli DRC41 culture turbidity changes, primary screen, E. coli filamentation inducer project, strain DRC41, OD650, 48 h (AID 1152).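 Also: E. coli MC1000 strain DRC41 lacking acrAB efflux pump and sulA.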 The note with it: E. coli DRC41 (acrAB sulA), higher = more signal, called active from +8 up or from −8 down.
Experiment [12] in a line: small-molecule binders of probe aLefty1, primary screen, biochemical, small-molecule microarray, 635/667 nm fluorescence (AID 1153).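 Also: score merges spot fluorescence with signal-to-noise ratio from the scanned slide images.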 The note with it: higher = more signal.
Experiment [13] is described as follows: PSAC antagonists in infected red cells, primary screen, cell-based, P. falciparum Indochina, OD700, 1 h (AID 1154). The conditions noted are these: P. falciparum Indochina infected RBC osmotic lysis, higher = more signal, called active from +8 up or from −8 down.
Experiment [14] in a line: PSAC antagonists in infected red cells, primary screen, cell-based, P. falciparum Indochina, OD700, 2 h (AID 1155).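 Also: lysis reports solute entry through the parasite surface anion channel PSAC; channel blockers reduce lysis of infected cells.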 The note with it: P. falciparum Indochina infected erythrocytes, osmotic lysis OD700; higher = more signal, called active from +8 up or from −8 down.
Experiment [15] can be described thus: osmotic lysis modulators in infected erythrocytes, primary screen, PSAC antagonist project, cell-based, P. falciparum Indochina, OD700, 3 h (AID 1156). The conditions noted are these: higher = more signal, called active from +8 up or from −8 down.
A short description of experiment [16]: PSAC antagonists in infected red cells, primary screen, cell-based, P. falciparum Indochina, OD700, 18 h (AID 1157). The conditions noted are these: P. falciparum Indochina infected erythrocytes, osmotic lysis OD700, 18 h; higher = more signal, called active from +8 up or from −8 down.
Experiment [17] can be described thus: modulators of S6 phosphorylation in cells, primary screen, cell-based, A549, cytoblot, luminescence, serum-stimulated (AID 1158).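 Also: serum-stimulated A549 lung adenocarcinoma cells; signal is phosphorylated S6 detected by cytoblot immunostaining with HRP secondary.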 The note with it: A549 phospho-S6 cytoblot, 5 h, higher = more signal.
In experiment [18] the target is NADPH oxidase 2 (Homo sapiens) (UniProt P04839). In words: NOX2-dependent H2O2 signal modulators, primary screen, NOX inhibitor project, cell-based, HEK293-NOX2, PMA-stimulated, Amplex Red fluorescence (AID 1159). Also: test concentration not given here. The note with it: 45 min, higher = more signal, called active from +8 up or from −8 down.
Experiment [19] addresses NADPH oxidase 4 (Homo sapiens) (UniProt Q9NPH5). In words: NOX4-dependent H2O2 signal modulators, primary screen, NOX inhibitor project, cell-based, HEK293-NOX4, tetracycline-induced, Amplex Red fluorescence (AID 1160). The note with it: 45 min, higher = more signal, called active from +8 up or from −8 down.
Experiment [20] concerns the target NADPH oxidase 5 (Homo sapiens) (UniProt Q96PH1). In words: NOX5-dependent H2O2 signal modulators, primary screen, NOX inhibitor project, cell-based, HEK293-NOX5, Amplex Red fluorescence (AID 1161). The note with it: HEK293-NOX5, ionomycin, 45 min, higher = more signal.

Activity calls are given as the source filed them. Unless noted, no rule for the calls is given here.

NADPH oxidase 2 (Homo sapiens), sequence (P04839 whole entry, looked up): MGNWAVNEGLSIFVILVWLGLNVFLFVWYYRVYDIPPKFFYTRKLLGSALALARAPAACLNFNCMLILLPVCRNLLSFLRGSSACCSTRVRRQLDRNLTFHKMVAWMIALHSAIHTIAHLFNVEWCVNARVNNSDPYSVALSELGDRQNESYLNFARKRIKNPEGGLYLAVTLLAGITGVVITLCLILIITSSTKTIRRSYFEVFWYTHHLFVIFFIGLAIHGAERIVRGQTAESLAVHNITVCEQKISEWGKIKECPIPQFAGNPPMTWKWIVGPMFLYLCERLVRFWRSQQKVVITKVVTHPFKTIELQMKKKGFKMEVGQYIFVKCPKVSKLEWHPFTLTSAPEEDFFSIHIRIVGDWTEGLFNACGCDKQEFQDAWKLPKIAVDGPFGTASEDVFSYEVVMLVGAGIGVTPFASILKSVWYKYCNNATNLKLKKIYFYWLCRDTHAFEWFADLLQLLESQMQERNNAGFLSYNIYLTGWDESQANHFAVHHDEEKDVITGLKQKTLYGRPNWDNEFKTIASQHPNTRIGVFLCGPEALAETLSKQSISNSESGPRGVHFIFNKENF
NADPH oxidase 4 (Homo sapiens), sequence (Q9NPH5 whole entry, looked up): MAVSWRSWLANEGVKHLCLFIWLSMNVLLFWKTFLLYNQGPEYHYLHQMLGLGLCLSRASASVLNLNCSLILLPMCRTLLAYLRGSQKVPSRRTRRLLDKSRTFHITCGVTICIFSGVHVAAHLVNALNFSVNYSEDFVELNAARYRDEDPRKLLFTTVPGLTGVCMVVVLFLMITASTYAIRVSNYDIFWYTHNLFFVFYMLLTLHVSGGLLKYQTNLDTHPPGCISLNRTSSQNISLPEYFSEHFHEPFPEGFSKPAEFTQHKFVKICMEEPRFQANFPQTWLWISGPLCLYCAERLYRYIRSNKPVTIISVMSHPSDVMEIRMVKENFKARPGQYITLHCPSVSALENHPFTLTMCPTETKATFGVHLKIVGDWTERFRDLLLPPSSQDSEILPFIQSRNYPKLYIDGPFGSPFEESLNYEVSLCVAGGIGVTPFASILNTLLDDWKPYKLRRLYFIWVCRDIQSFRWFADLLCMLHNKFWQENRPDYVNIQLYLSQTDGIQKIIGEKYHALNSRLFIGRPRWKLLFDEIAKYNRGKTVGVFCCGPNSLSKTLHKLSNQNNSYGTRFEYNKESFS
Torsin-1A (Homo sapiens), sequence (O14656 whole entry, looked up): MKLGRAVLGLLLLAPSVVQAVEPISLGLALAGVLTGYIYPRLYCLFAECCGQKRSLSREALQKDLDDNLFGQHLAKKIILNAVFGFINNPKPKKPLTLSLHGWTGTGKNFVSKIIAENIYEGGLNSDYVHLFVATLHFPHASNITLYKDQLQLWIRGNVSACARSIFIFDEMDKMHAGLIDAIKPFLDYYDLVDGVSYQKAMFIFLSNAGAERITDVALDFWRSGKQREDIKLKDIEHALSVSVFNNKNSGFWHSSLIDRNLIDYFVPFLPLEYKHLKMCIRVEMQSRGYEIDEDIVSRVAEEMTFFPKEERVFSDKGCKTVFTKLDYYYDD
Streptavidin (Streptomyces avidinii), sequence (P22629 whole entry, looked up): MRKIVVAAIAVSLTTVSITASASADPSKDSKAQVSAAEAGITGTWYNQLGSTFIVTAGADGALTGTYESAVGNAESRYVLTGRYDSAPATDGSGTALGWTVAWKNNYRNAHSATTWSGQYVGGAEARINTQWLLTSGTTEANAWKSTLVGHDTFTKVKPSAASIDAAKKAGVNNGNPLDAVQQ
NADPH oxidase 5 (Homo sapiens), sequence (Q96PH1 whole entry, looked up): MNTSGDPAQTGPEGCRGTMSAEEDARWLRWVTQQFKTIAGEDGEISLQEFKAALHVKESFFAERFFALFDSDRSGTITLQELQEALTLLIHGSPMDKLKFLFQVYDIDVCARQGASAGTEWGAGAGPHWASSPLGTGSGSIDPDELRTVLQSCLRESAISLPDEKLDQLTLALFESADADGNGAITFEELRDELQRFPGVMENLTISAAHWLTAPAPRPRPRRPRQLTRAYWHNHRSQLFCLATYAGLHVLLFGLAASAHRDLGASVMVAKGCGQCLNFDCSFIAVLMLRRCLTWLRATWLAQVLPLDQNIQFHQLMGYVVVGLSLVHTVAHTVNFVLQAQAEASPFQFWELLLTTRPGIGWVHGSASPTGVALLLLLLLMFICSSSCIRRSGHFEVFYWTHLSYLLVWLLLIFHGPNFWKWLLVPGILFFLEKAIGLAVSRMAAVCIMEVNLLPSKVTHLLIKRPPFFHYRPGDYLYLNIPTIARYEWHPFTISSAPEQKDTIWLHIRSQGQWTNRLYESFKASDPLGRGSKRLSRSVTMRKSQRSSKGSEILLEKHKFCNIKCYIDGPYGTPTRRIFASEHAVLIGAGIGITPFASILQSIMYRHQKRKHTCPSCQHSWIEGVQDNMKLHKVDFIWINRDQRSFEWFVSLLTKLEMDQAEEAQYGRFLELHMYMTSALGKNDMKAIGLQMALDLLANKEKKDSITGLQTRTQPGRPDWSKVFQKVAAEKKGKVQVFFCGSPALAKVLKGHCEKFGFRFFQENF

With `COc1ccc(C(O)C2C=CC3C(=O)N(c4ccccc4)C(=O)C3N2Nc2ccc([N+](=O)[O-])cc2)cc1` (stereo not given), the composite z-score is 0.516 in experiment [1]; 0.789 in experiment [6]; 1.18 in experiment [7]; 0.0294 with Torsin-1A (Homo sapiens) [8]; 0.874 with Torsin-1A (Homo sapiens) [9]; -0.397 in experiment [10]. In addition, the composite z-score in experiment [12] came out at 0.987. Further, the z-score in experiment [2] is -0.474 (inactive); in experiment [3] it was 0.403 (inactive); in [4], 0.182 (inactive); in [5] it was -0.298 (inactive); in [11], -1.35 (inactive); in experiment [13], 14.3 (active). The z-score in experiment [14] is 2.49 (inactive); in experiment [15], 0.547 (inactive); in experiment [16], 1.24 (inactive); in experiment [17], -0.727; in [18], -0.897 (inactive); in experiment [19], -2.79 (inactive). The z-score in experiment [20] was -2.72.
For the compound `O=C(NCC(F)(F)F)[C@@H]1c2ccccc2C(=O)N(Cc2ccc(OC(F)(F)F)cc2)[C@H]1c1ccc(CO)cc1`, the composite z-score in experiment [1] is 0.119; in [6] it was -0.176; in experiment [7], -0.0672; in the experiment with Torsin-1A (Homo sapiens) [8] it was 0.176; with Torsin-1A (Homo sapiens) [9] it was -0.0108; in [10], 1.74. The composite z-score in [12] was -0.252. Also, the z-score in [2] is -2.41 (inactive); in experiment [3], -0.652 (inactive); in experiment [4], 0.531 (inactive); in experiment [5] it was 0.118 (inactive); in [11] it was 0.484 (inactive); in experiment [13] it was 0.926 (inactive). Also, the z-score in experiment [14] was -0.137 (inactive); in [15], 1.44 (inactive); in experiment [16], 0.376 (inactive); in experiment [17], -0.323; in experiment [18] it was -0.759 (inactive); in [19], -0.889 (inactive). In experiment [20], this compound registered a z-score of -0.263.
Take `CCOC(=O)C1=CC[C@@H](c2cccc(Cl)c2)N(S(=O)(=O)c2ccc(C)cc2)C1`: the composite z-score is -0.159 in [1]; 0.449 in experiment [6]; 0.0173 in experiment [7]; 0.176 with Torsin-1A (Homo sapiens) [8]; 0.193 in the experiment with Torsin-1A (Homo sapiens) [9]; -0.327 in [10]. Further, the composite z-score in experiment [12] turned out to be 0.0166. The z-score in [2] was -5.08 (inactive); in experiment [3] it was -0.06 (inactive); in experiment [4], -0.574 (inactive); in [5], 0.132 (inactive); in experiment [11] it was 0.065 (inactive); in [13], 2.31 (inactive). For the same compound, the z-score in experiment [14] is -0.389 (inactive); in [15] it was -0.423 (inactive); in experiment [16] it was -1.89 (inactive); in experiment [17] it was 1.02; in experiment [18] it was 0.201 (inactive); in [19], -0.927 (inactive). In experiment [20], the z-score is -0.736.
In the case of `NC(N)=NCCCn1cc(CNC(=O)[C@@H](N)Cc2ccccc2)nn1`, the composite z-score in [1] was -0.0448; in experiment [6] it was -0.298; in [7] it was 0.017; in the experiment with Torsin-1A (Homo sapiens) [8], 0.485; in the experiment with Torsin-1A (Homo sapiens) [9] it was 0.142; in [10] it was 1.08. The compound also gave a composite z-score in experiment [12] of -0.0171. For the same compound, the z-score in experiment [2] is -0.109 (inactive); in experiment [3], 1.6 (inactive); in [4], -0.491 (inactive); in experiment [5], 0.35 (inactive); in experiment [11] it was -0.929 (inactive); in [13], -0.174 (inactive). For the same compound, the z-score in experiment [14] was 0.0333 (inactive); in experiment [15], -0.561 (inactive); in experiment [16] it was 0.36 (inactive); in experiment [17], 0.243; in experiment [18], -2 (inactive); in [19] it was 0.227 (inactive). Besides, the z-score in experiment [20] was -0.264.
For the compound `COc1cc(CO)cc(I)c1O[C@H]1C=C(C(=O)NCCO)C[C@@H](NCc2ccc(F)cc2)[C@@H]1O`, the composite z-score was 0.617 in experiment [1]; -0.156 in experiment [6]; -0.101 in experiment [7]; 0.0626 in the experiment with Torsin-1A (Homo sapiens) [8]; 0.0975 with Torsin-1A (Homo sapiens) [9]; 0.591 in experiment [10]. In addition, the composite z-score in experiment [12] was -0.24. Further, the z-score in [2] was -1.76 (inactive); in experiment [3], -0.613 (inactive); in experiment [4], 10 (active); in [5], -1.05 (inactive); in experiment [11], 0.548 (inactive); in [13], 21.8 (active). The z-score in [14] was 5.43 (inactive); in [15], 4.03 (inactive); in [16] it was 1.36 (inactive); in [17], 0.325; in experiment [18], -1.07 (inactive); in experiment [19], -1.05 (inactive). Also, in experiment [20], the z-score was -0.994.

The values are drawn from PubChem BioAssay.
